Shown are actives, neighbours in structure and some others; about 15% of the full set was active somewhere.
HCV inh: HCV inhibition. Huh7.5.1 HCVcc-Cre infection, luciferase reporter, 44 h. Potency, µM (top dose mostly 41.8 µM), for inactives: at the highest dose activity change, negative = inhibition, actives largely listed as inhibitors. hit rate 3.4% among 340,000; further: potency means the concentration at half of the fitted maximal effect; on the % scale 0 is the no-effect control and ±100 the full control effect
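1,000 cells/well; 4 h culture; + compound; + HCVcc-Cre (~0.5 moi); 44 h; luciferase substrate, RT 15 min; read 15 sec.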
Pf growth 48h: inhibits P. falciparum growth in the first generation, 48 h; P. falciparum luciferase growth in erythrocytes, 48 h; Potency, µM (doses to about 28.7 µM), without a hit: at the highest dose activity change, negative = inhibition, usual class: inhibitors; hit rate 5.9% among 310,000; AID 504832; further: potency means the concentration at half of the fitted maximal effect; on the % scale 0 is the no-effect control and ±100 the full control effect
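Luminescence readout; reporter = integrated firefly luciferase in P. falciparum. RBC culture at 2% hematocrit, 0.1% parasitemia final, 37 C/5% CO2; decreased signal taken as growth inhibition.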
Pf growth 96h: P. falciparum growth inhibition at 96 hour, primary screen for plastid delayed-death inhibitors. P. falciparum luciferase reporter growth, 96 h. Potency, µM (doses to about 28.7 µM), without a hit: at the highest dose activity change, negative = inhibition, most hits filed as inhibitors. hit rate 6.9% among 320,000; further: potency means the concentration at half of the fitted maximal effect; on the % scale 0 is the no-effect control and ±100 the full control effect
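Luminescence readout: decreased luciferase signal marks inhibited growth of reporter-expressing P. falciparum in infected red cells (2% hematocrit, 0.05% parasitemia final), exposed to compound two generations (96 h, 37 C, 5% CO2).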
HCMV antiviral: human cytomegalovirus inhibition; HFF cells, HCMV-luciferase reporter, 72 h; stronger effect = lower value; activity change, negative = inhibition, % at 57.5 µM; hit rate 4.5% among 410,000; in the data active means activity change below about -60%; inconclusive means no clear call, values can overlap the other calls; inactive means above about -39%; further: on the % scale 0 is the no-effect control and ±100 the full control effect
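Two compound doses tested in HFFs infected with HCMV-luciferase, MOI 1 PFU/cell, 72 h at 37C. Lysate luminescence read with OneGlo; data normalized against buffer-only and 10uM Salinomycin inhibitor controls.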
SARS PLP yeast: SARS-CoV PLP inhibition in yeast | S. cerevisiae expressing SARS-CoV PLpro, growth rescue | hit rate 0.19% among 330,000 | AID 485353 | Potency, µM (series often up to 32.9 µM), for the others: at the top dose activity, positive = growth rescue, usual class: activators; calls by dose curve; further: potency means the concentration at half of the fitted maximal effect; 0% is about no effect; nearly all actives have a fitted effect of over 55% in size
Sm TGR inh: S. mansoni TGR enzyme inhibition. Q962Y6. purified TGR, DTNB reduction, TNB absorbance 405 nm. Potency, µM (doses to about 114 µM), without a hit: at the highest dose activity change, negative = inhibition, actives largely listed as inhibitors. hit rate 3% among 360,000. AID 485364; further: potency means the concentration at half of the fitted maximal effect; on the % scale 0 is the no-effect control and ±100 the full control effect; nearly all actives have a fitted effect of over 60% in size
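TGR 20 nM + NADPH 100 uM (dispensed conc.), cpd preinc 15 min RT; start with NADPH (500 uM addition) then DTNB (15 mM addition). Kinetic TNB absorbance, 405 nm filter. Four-parameter Hill fit across titration.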
Starred values were filed as active, the others as inactive; ? = inconclusive; nt = no result given; ! = not active in a repeat; [ ] = remark or other dose. Unless noted, the call rests on the fitted dose curve; in most records, active means well fitted curve in the direction sought with a large enough effect; inconclusive means small, poorly fitted or top-dose-only effect, or another doubt; inactive means no such curve, though single readings can be large; an effect the other way counts as inactive or inconclusive.

SMILES	HCV inh	Pf growth 48h	Pf growth 96h	HCMV antiviral	SARS PLP yeast	Sm TGR inh
COc1ccccc1N(Cc1ccccc1)S(=O)(=O)c1cccc(C(=O)Nc2ccccn2)c1	?	10µM*	9.3µM*	?	-10%	-15%
c1ccc(-n2cc(CN3CCCC3)c(-c3ccc4c(c3)OCO4)n2)cc1	-9%	5.2µM*	?	-30	-1%	7%
COc1cccc2cc(C(=O)c3ccc([N+](=O)[O-])cc3)oc12	-28%	25%	15µM*	70	0%	0%
Cc1oc2cc3oc(=O)c(CCC(=O)N4C[C@H]5C[C@@H](C4)c4cccc(=O)n4C5)c(C)c3cc2c1C	-26%	?	2.9µM*	-14	1%	-13%
O=C1C(Oc2ccccc2)C(c2ccc3c(c2)OCO3)N1CCc1ccc(F)cc1 (stereo not drawn)	7%	?	0%	-3	4%	-1%
C=CCOCCN(C)C1=NS(=O)(=O)c2cc([N+](=O)[O-])ccc21	?	?	-27%	-26	0%	nt
O=C(O)c1cccc2c1C(=O)c1ccc(-c3ccc(Cl)c(C(F)(F)F)c3)cc1S2(=O)=O	28%	65%	73%	nt	-1%	-29%
CCCCCN1CN(S(=O)(=O)c2cccs2)c2nc3ccccc3nc21	7%	?	?	-36	1%	4%
COc1ccc(Cn2c(=S)[nH]c3ccsc3c2=O)cc1	5%	16%	?	-24	12%	0%
CCN(CC)S(=O)(=O)c1ccc(C(=O)NCCSc2c(-c3ccc(C)cc3)[nH]c3ccccc23)cc1	nt	nt	nt	-27	nt	8%
Cc1ccc(CNC(=O)c2ccc(CS(=O)(=O)c3ccccc3)o2)cc1	-28%	8%	4.7µM*	-61*	-1%	-14%
COc1cccc(/C=N/NC(=O)c2cc3cc([N+](=O)[O-])ccc3s2)c1O	?	4.1µM*	?	-104*	?	-11%
CC(=O)N1CCc2ccc(S(=O)(=O)N3CCc4ccccc43)cc21	22µM*	13µM*	10%	?	-1%	-6%
CCc1ccc(NC(=S)NC(=O)CC(C)C)cc1	-10%	0%	110%	26	?	-25%
Cc1c(O)cccc1C(=O)N[C@@H](CSc1ccccc1)[C@H](O)CN1C[C@H]2CCCC[C@H]2C[C@H]1C(=O)NC(C)(C)C	10µM*	6.6µM*	?	2	3%	28%
COc1cccc(N2CCN(C(=O)Cn3ncc4c(=O)oc5ccccc5c43)CC2)c1	nt	nt	nt	6	nt	6%
CCOc1ncccc1C(=O)Nc1ccc(Cl)c(S(=O)(=O)N2CCCC2)c1	?	?	?	?	0%	4%
Cc1ccc(CNC(=O)c2nnn(CC(=O)Nc3cc(C)cc(C)c3)c2N)cc1	14%	36%	2.1µM*	?	-3%	0%
Cc1cc(N2CCN(C3CCCC3)CC2)n2c(nc3ccccc32)c1C#N	35%	0.29µM*	0.23µM*	-37	-6%	-21%
CC(=O)c1ccc(NC(=O)NC2CC(=O)N(c3ccc4c(c3)OCCO4)C2)cc1 (stereo not drawn)	-2%	?	?	3	-3%	-9%
Cn1nnc(NCc2cc(Br)ccc2OCc2ccccc2F)n1	?	?	-9%	-25	-3%	21%
CCC(=O)Nc1cccc(C(=O)c2ccccc2)c1	-2%	15%	nt	-18	-13%	-2%
COc1ccc(N(CC(=O)Nc2cc(C)ccc2C)S(=O)(=O)c2ccc(OC)c(OC)c2)cc1	nt	nt	nt	-25	nt	-1%
Cc1nc2sc(C(c3ccco3)N3CCC(C)CC3)c(O)n2n1 (stereo not drawn)	1%	-3%	8%	27	0%	45µM*
CN(Cc1ccccc1)C(=O)c1cc(-c2cccc(Cl)c2)on1	nt	nt	nt	18	nt	1%
SMILES	HCV inh	Pf growth 48h	Pf growth 96h	HCMV antiviral	SARS PLP yeast	Sm TGR inh
COc1cccc(NC(=O)c2ccc3c(O)c(S(=O)(=O)c4ccccc4)c(=O)[nH]c3c2)c1	12%	27%	-9%	-63*	-1%	-10%
Cn1c(=O)c2c(nc(SCCN3CCCCC3)n2Cc2ccccc2)n(C)c1=O	?	?	2.3µM*	72	-3%	-30%
CCCn1c(=O)[nH]c(=O)c2c(C(=O)OCC)cc(-c3cccs3)nc21	?	?	?	15	0%	-34%
CCOC(=O)c1n[nH]n(-c2cc(Cl)cc(Cl)c2)c1=O	15%	?	6%	4	1%	0%
O=C(C/C=N\OCc1ccc(Cl)cc1Cl)Nc1ccccc1	1%	0%	-1%	-21	-10%	6%
C=CCNc1nc(N2CCOCC2)nc(N2CCOCC2)n1	-24%	-14%	13µM*	20	10%	-16%
CN(O)/C=C/C(=O)c1ccc(Br)cc1	-12%	0%	-1%	?	-4%	8.9µM*
CC(C)(C)c1ccc(C(=O)NCC(=O)N/N=C/c2ccccc2OCC(=O)O)cc1	?	-41%[1.15 µM]	13%	29	-1%	17%
Oc1ccccc1CN1CCCC(N2CCN(c3cccc(C(F)(F)F)c3)CC2)C1 (stereo not drawn)	-19%	1.5µM*	148%	-5	-5%	-9%
Cc1ccccc1-n1c(C)nnc1SCC(=O)N(C)C1CCS(=O)(=O)C1 (stereo not drawn)	26%	37%	30%	19	0%	-22%
CC(=O)c1sc(NC(=O)CCS(=O)(=O)c2ccccc2)nc1C	13µM*	2%	-1%	97	-7%	-20%
